Source: the supplement of paper PMC13380429

Tested on: Vero E6 infected with SARS-CoV-2
Assay: inhibition of SARS-CoV-2 cytopathic effect; higher = more antiviral protection, active = above 15
Conditions: 48 h

Measured: inhibition of SARS-CoV-2 cytopathic effect

CCCC(=O)C1CCN(c2ncnc3c2CN(C(=O)c2ccc(-c4ccccc4)cc2)CC3)CC1
inactive: 1 nM -1.91% | 8.33 nM -1.68% | 100 nM 2.34% | 833.33 nM -0.3% | 10000 nM -1.38%

CCCCCCCCCCCCCCCC(=O)OC[C@@H](NC(=O)C(Cl)Cl)[C@H](O)c1ccc([N+](=O)[O-])cc1 [chloramphenicol-palmitate]
inactive: 1 nM 0.12% | 8.33 nM 0.68% | 100 nM -1.3% | 833.33 nM -1.25% | 10000 nM 0.57%

COc1cc2nccc(Oc3ccc(NC(=O)C4(C(=O)Nc5ccc(F)cc5)CC4)cc3)c2cc1OC [cabozantinib]
inactive: 1 nM 1.77% | 8.33 nM 1.83% | 100 nM -0.89% | 833.33 nM -1.04% | 10000 nM -14.2%

O=C1CCc2ccc(OCCCCN3CCN(c4cccc(Cl)c4Cl)CC3)cc2N1 [aripiprazole]
inactive: 1 nM 5.18% | 8.33 nM -2.79% | 100 nM 1.15% | 833.33 nM -1.05% | 10000 nM -5.25%

c1ccc(COCCCc2c[nH]cn2)cc1 [proxyfan]
inactive: 1 nM -1.62% | 8.33 nM -1.11% | 100 nM -0.96% | 833.33 nM 0.04% | 10000 nM -3.35%

Cc1nc2ccccc2n1Cc1ccc(Cl)cc1 [chlormidazole]
inactive: 1 nM -3.42% | 8.33 nM -1.1% | 100 nM -6.27% | 833.33 nM -3.55% | 10000 nM -4.49%

Cc1oc(=O)oc1COC(=O)C1=C([C@H]2CCCO2)S[C@@H]2[C@@H]([C@@H](C)O)C(=O)N12 [faropenem-medoxomil]
inactive: 1 nM 2.73% | 8.33 nM -1.09% | 100 nM -0.59% | 833.33 nM 2.96% | 10000 nM 1.04%
